Test [1] can be described thus: NCI Yeast Anticancer Drug Screen. Data for the rad50 strain (AID 155).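 Note: 0% = growth of vehicle-only cultures of the same strain.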 As to conditions: S. cerevisiae rad50 strain growth inhibition, stronger effect = higher value. Put shortly: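 A DNA repair-deficient yeast mutant serves as the test organism; compound-induced growth inhibition is calculated against vehicle-treated cells.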
Test [2] can be described thus: NCI Yeast Anticancer Drug Screen. Data for the mec2-1 strain (AID 157). As to conditions: S. cerevisiae mec2-1 strain, stronger effect = higher value. Put shortly:
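Compounds were applied to mec2-1 yeast cells. Their growth was then compared with that of vehicle-treated cultures to give growth inhibition.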

A short description of test [3]: NCI Yeast Anticancer Drug Screen. Data for the sgs1 mgt1 strain (AID 161).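 Note: 0% = growth of cultures given vehicle only.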 As to conditions: S. cerevisiae sgs1 mgt1 strain, stronger effect = higher value. An outline of the steps: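 Growth of a repair-deficient yeast mutant was monitored after compound treatment and expressed as inhibition relative to vehicle-treated cultures.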
Test [4] is described as follows: NCI Yeast Anticancer Drug Screen. Data for the cln2 rad14 strain (AID 165).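 Note: 0% = growth equal to vehicle treated cultures.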 To be noted: S. cerevisiae cln2 rad14 strain, stronger effect = higher value. An outline of the steps: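 Strain: cln2 rad14 yeast, altered in cell cycle control and DNA damage repair. Read-out: growth inhibition vs vehicle.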
A short description of test [5]: NCI Yeast Anticancer Drug Screen. Data for the bub3 strain (AID 167). As to conditions: S. cerevisiae bub3 mutant strain, stronger effect = higher value. An outline of the steps:
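Inhibition values come from growth of compound-treated mutant yeast normalised to vehicle-treated controls.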

Test [6] in a line: NCI Yeast Anticancer Drug Screen. Data for the mlh1 rad18 strain (AID 175). To be noted: S. cerevisiae mlh1 rad18 strain growth inhibition, stronger effect = higher value. An outline of the steps:
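A repair-deficient yeast strain is exposed to test compound, and growth is scored relative to vehicle-treated controls.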

Where [7] appears, read: at 5.0 µM (retest, dose inferred, filed as 0.5).
[8] abbreviates: at 50.0 µM (retest, dose inferred, filed as 5.0).

SMILES strings stand for the structures. This is part of a sample that, as a whole, favours compounds with a hit. Of some 79,000 tested, about 15% had one in any assay. Values without a mark were called inactive. Active and inactive are the calls of the source. Cut-off read from the data, not from the text of the source: active = growth inhibition above about 70%; inactive = the rest.

Consider `Cc1c(N=Nc2cccc(F)c2)c(-c2ccccc2)nn1C(N)=S`, for which the growth inhibition is 14% in test [1] (setting [7]); 97% (active) in test [1] (setting [8]); 99.2% (active) in test [1] (at 50.0 µM); 1% in test [2] (setting [7]); 98% (active) in test [2] (setting [8]); 99.4% (active) in test [2] (at 50.0 µM). Further, the growth inhibition in test [3] (setting [7]) was 3%; in test [3] (setting [8]), 99% (active); in test [3] (at 50.0 µM), 99.4% (active); in test [4] (setting [7]), -5%; in test [4] (setting [8]) it was 96% (active); in test [4] (at 50.0 µM), 99.1% (active). Also, the growth inhibition in test [5] (setting [7]) is 1%; in test [5] (setting [8]), 97% (active); in test [5] (at 50.0 µM), 99.5% (active); in test [6] (setting [7]) it was 0%; in test [6] (setting [8]) it was 98% (active); in test [6] (at 50.0 µM), 99.2% (active).
In the case of `Clc1cc2ccccc2c2ccccc12`, the growth inhibition in test [1] (setting [7]) was 0%; in test [1] (setting [8]), 62%; in test [1] (at 50.0 µM) it was 84.6% (active); in test [2] (setting [7]), -3%; in test [2] (setting [8]) it was 21%; in test [2] (at 50.0 µM) it was 10.8%. For the same compound, the growth inhibition in test [3] (setting [7]) was -3%; in test [3] (setting [8]) it was 32%; in test [3] (at 50.0 µM), 75.2% (active); in test [4] (setting [7]) it was -3%; in test [4] (setting [8]), 6%; in test [4] (at 50.0 µM), -51.7%. Further, the growth inhibition was -2% in test [5] (setting [7]); 64% in test [5] (setting [8]); 77.3% (active) in test [5] (at 50.0 µM); -1% in test [6] (setting [7]); 84% (active) in test [6] (setting [8]); 93.2% (active) in test [6] (at 50.0 µM).
As for `CCc1cc2nc3c(=O)[nH]c(=O)nc-3n(CCN(CCO)CCO)c2cc1CC`, the growth inhibition is 5% in test [1] (setting [7]); 3% in test [1] (setting [8]); 41% in test [1] (at 50.0 µM); 10% in test [2] (setting [7]); 27% in test [2] (setting [8]); 30.6% in test [2] (at 50.0 µM). For the same compound, the growth inhibition in test [3] (setting [7]) was 2%; in test [3] (setting [8]), 15%; in test [3] (at 50.0 µM), 55%; in test [4] (setting [7]), 2%; in test [4] (setting [8]), -6%; in test [4] (at 50.0 µM), 37%. Moreover, the growth inhibition is 2% in test [5] (setting [7]); -7% in test [5] (setting [8]); 18.1% in test [5] (at 50.0 µM); 2% in test [6] (setting [7]); 7% in test [6] (setting [8]); 81.9% (active) in test [6] (at 50.0 µM).
As for `CNC(=O)OCc1c(COC(=O)NC)c2n(c1C)-c1ccccc1CCC2`, the growth inhibition is 23% in test [1] (setting [7]); 35% in test [1] (setting [8]); 85.8% (active) in test [1] (at 50.0 µM); 11% in test [2] (setting [7]); 70% (active) in test [2] (setting [8]); 89.6% (active) in test [2] (at 50.0 µM). For the same compound, the growth inhibition in test [3] (setting [7]) is 38%; in test [3] (setting [8]), 75% (active); in test [3] (at 50.0 µM) it was 90% (active); in test [4] (setting [7]), 38%; in test [4] (setting [8]), 56%; in test [4] (at 50.0 µM), 88.9% (active). The growth inhibition in test [5] (setting [7]) is 50%; in test [5] (setting [8]) it was 77% (active); in test [5] (at 50.0 µM) it was 87.5% (active); in test [6] (setting [7]), 15%; in test [6] (setting [8]), 43%; in test [6] (at 50.0 µM), 87.6% (active).
As to `CCCCCCCCN(CCCCCCCC)CC(O)c1cc(-c2ccc(Cl)cc2)nc2c(Cl)cccc12` (configuration not stated), the growth inhibition in test [1] (setting [7]) is 1%; in test [1] (setting [8]), 5%; in test [1] (at 50.0 µM) it was 19.1%; in test [2] (setting [7]), -1%; in test [2] (setting [8]), 1%; in test [2] (at 50.0 µM) it was 25.2%. Further, the growth inhibition was -3% in test [3] (setting [7]); 20% in test [3] (setting [8]); 35.6% in test [3] (at 50.0 µM); -4% in test [4] (setting [7]); -13% in test [4] (setting [8]); 45.4% in test [4] (at 50.0 µM). For the same compound, the growth inhibition in test [5] (setting [7]) was 2%; in test [5] (setting [8]) it was 12%; in test [5] (at 50.0 µM), 6.6%; in test [6] (setting [7]) it was 3%; in test [6] (setting [8]), 4%; in test [6] (at 50.0 µM), 33.5%.
For `CCOc1ccc(N=NS(=O)(=O)O)cc1`, the growth inhibition was -8% in test [1] (setting [7]); 14% in test [1] (setting [8]); 61.1% in test [1] (at 50.0 µM); -11% in test [2] (setting [7]); -23% in test [2] (setting [8]); -5.45% in test [2] (at 50.0 µM). The growth inhibition was -12% in test [3] (setting [7]); -24% in test [3] (setting [8]); -6.5% in test [3] (at 50.0 µM); -29% in test [4] (setting [7]); -88% in test [4] (setting [8]); 15% in test [4] (at 50.0 µM). In addition, the growth inhibition in test [5] (setting [7]) is -7%; in test [5] (setting [8]), -13%; in test [5] (at 50.0 µM), -23.1%; in test [6] (setting [7]) it was -2%; in test [6] (setting [8]), -5%; in test [6] (at 50.0 µM), 9.4%.
`CCOP(=O)(OCC)OC1c2[nH]ccc2-c2cc(C(=O)OC)[nH]c2C1OC` (configuration not stated): the growth inhibition is 3% in test [1] (setting [7]); 11% in test [1] (setting [8]); 12.5% in test [1] (at 50.0 µM); 0% in test [2] (setting [7]); 10% in test [2] (setting [8]); 25.9% in test [2] (at 50.0 µM). Moreover, the growth inhibition in test [3] (setting [7]) is -3%; in test [3] (setting [8]) it was 17%; in test [3] (at 50.0 µM) it was 83.2% (active); in test [4] (setting [7]) it was -6%; in test [4] (setting [8]), 6%; in test [4] (at 50.0 µM), 5.9%. In addition, the growth inhibition was 3% in test [5] (setting [7]); -2% in test [5] (setting [8]); 21.5% in test [5] (at 50.0 µM); -5% in test [6] (setting [7]); 15% in test [6] (setting [8]); 61.4% in test [6] (at 50.0 µM).
As for `CC(=O)O[C@@H]1CO[C@H]2O[C@H]3[C@@H](C(C=O)=C[C@H](O)[C@@H]4C5=C(C(C)C)CC[C@]5(C)CC[C@@]34C)[C@@]2(O)C1=O`, the growth inhibition was 99% (active) in test [1] (setting [7]); 99% (active) in test [1] (setting [8]); 92.1% (active) in test [1] (at 50.0 µM); 99% (active) in test [2] (setting [7]); 100% (active) in test [2] (setting [8]); 92.8% (active) in test [2] (at 50.0 µM). The growth inhibition in test [3] (setting [7]) was 97% (active); in test [3] (setting [8]), 100% (active); in test [3] (at 50.0 µM), 92.7% (active); in test [4] (setting [7]), 94% (active); in test [4] (setting [8]) it was 98% (active); in test [4] (at 50.0 µM), 91% (active). The growth inhibition was 97% (active) in test [5] (setting [7]); 99% (active) in test [5] (setting [8]); 91.3% (active) in test [5] (at 50.0 µM); 98% (active) in test [6] (setting [7]); 99% (active) in test [6] (setting [8]); 91.7% (active) in test [6] (at 50.0 µM).
`SCCc1ccccn1`: the growth inhibition in test [1] (setting [7]) was -3%; in test [1] (setting [8]) it was 20%; in test [1] (at 50.0 µM), 0.4%; in test [2] (setting [7]), -2%; in test [2] (setting [8]), 20%; in test [2] (at 50.0 µM) it was 42%. For the same compound, the growth inhibition in test [3] (setting [7]) was 1%; in test [3] (setting [8]), 13%; in test [3] (at 50.0 µM) it was 3.65%; in test [4] (setting [7]), -6%; in test [4] (setting [8]) it was 10%; in test [4] (at 50.0 µM) it was 15.1%. The growth inhibition in test [5] (setting [7]) was -1%; in test [5] (setting [8]), 14%; in test [5] (at 50.0 µM) it was 32.1%; in test [6] (setting [7]) it was -1%; in test [6] (setting [8]) it was 19%; in test [6] (at 50.0 µM), 73.1% (active).

The values are drawn from PubChem BioAssay (NCI).
